# ERa coact inh – ER-alpha (human) coactivator binding inhibition. P03372. TR-FRET ER-alpha LBD / SRC-1 peptide, estradiol-bound. inhibition, % at 25.6 µM. 86,000 compounds, 1.7% hits. AID 629; in the data active = inhibition above about 50%;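 also: 0% = receptor plus peptide control and 100% = peptide only without receptor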
# ERb coact inh – blocks coactivator binding to human estrogen receptor beta. TR-FRET ER-beta LBD / SRC1-Cy5 peptide binding; receptor agonist-loaded with 1 µM estradiol. 86,000 compounds, 1.3% hits. inhibition, % at 25.6 µM. Q92731;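 active = compounds whose percent inhibition of the receptor-coactivator binding signal exceeds about 50% in the single-dose screen, limit read from the data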;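 also: 0% = receptor plus peptide wells without compound and 100% = peptide-only wells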
# Target sequence (Q92731 whole entry, looked up, the tested form may be a part): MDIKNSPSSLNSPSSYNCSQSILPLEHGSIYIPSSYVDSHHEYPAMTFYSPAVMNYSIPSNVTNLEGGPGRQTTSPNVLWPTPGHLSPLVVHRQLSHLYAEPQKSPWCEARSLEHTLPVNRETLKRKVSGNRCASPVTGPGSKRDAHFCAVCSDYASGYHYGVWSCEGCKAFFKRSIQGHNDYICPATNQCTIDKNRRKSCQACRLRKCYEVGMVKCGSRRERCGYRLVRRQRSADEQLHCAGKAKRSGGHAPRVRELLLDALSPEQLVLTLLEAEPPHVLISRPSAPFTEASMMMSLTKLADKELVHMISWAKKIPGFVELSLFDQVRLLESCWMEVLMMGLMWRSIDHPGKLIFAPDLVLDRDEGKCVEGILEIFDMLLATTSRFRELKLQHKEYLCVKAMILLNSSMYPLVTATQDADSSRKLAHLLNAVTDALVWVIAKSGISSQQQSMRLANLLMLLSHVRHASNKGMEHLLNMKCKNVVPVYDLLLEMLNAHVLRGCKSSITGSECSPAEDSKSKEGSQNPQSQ
# ERa coact pot – ER-alpha (human) coactivator binding potentiation; TR-FRET ERalpha-LBD/SRC-Cy5 coactivator binding, 2 h; 100 = basal binding, no effect; coactivator binding (% of control), % at 25.6 µM; 86,000 compounds, 1.3% hits; AID 639; in the data active = activity above about 200%;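 also: binding measured in presence of low estradiol as agonist stimulus; 0% = peptide alone without receptor and 100% = receptor with peptide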
# Smad3 inh – inhibitors of human Smad3 transcription factor binding. inhibition, % at 25 µM. P84022. TR-FRET Smad3/Dy647-FoxH1 peptide binding, europium anti-His. 88,000 compounds, 0.29% hits;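 active = compounds that reduce the energy-transfer binding signal between the protein and its labelled peptide by more than half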;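 also: 0% = Smad3 plus labelled peptide maximal FRET and 100% = peptide-only background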
# MRP reversal – reverses drug resistance mediated by MRP. H69AR cells + 2 uM doxorubicin, CellTiter-Glo, 72 h. differential viability (reversal), % at 10 µM. 85,000 compounds, 0.04% hits;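 active = viability drop by adding the cancer drug above about 55%, with treated viability meeting a 40% cutoff, limit read from the data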;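 also: viability without doxorubicin minus viability with 2 µM doxorubicin for each compound; larger differential means the compound sensitizes cells more to doxorubicin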
# MRP-1 activ – activates MRP-1; H69AR cells + doxorubicin, viability rescue, CellTiter-Glo; viability increase, % at 10 µM; 140,000 compounds, 0.61% hits; AID 799;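 active = viability gain under doxorubicin at or above a set limit, the compound median plus 3 SD, cut at about 4.7% in these data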;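 also: MRP-1 overexpressing cells given doxorubicin 25 µM after compound pretreatment; 18-22 h compound pretreatment then 72 h with doxorubicin before readout; 0% = doxorubicin-only wells and 100% = vehicle-treated cells without doxorubicin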
# An asterisk follows results filed as active; x = not tested or not shown; [ ] = dose if it differs, or a comment. Shown are actives, neighbours in structure and some others; about 2.8% of the full set was active somewhere.
SMILES,ERa coact inh,ERb coact inh,ERa coact pot,Smad3 inh,MRP reversal,MRP-1 activ
O=C(O)CCCCn1cnc2c(=S)nc[nH]c21,x,x,x,52*,x,x
Cc1cc(NC(=O)CCC(=O)N(c2ccc(F)cc2)C(C(=O)NC2CCCC2)c2ccncc2)no1 (stereo not given),10,-4,110,17,3,-3
Oc1cc(O)c2c(c1)O[C@@H](c1ccc(O)c(O)c1)[C@H](O[C@@]1(c3cc(O)c(O)c(O)c3)Oc3cc(O)cc(O)c3[C@H](O)[C@H]1O)C2,x,x,x,12,x,x
Cc1sc2ncnc(SCC(=O)NC(=O)NCc3ccco3)c2c1C,73*,81*[fluorescence artefact?],85,-5,-3,-2
COc1ccc(NC(=O)CC2C(=O)N(c3ccc(Cl)cc3)C(=S)N2NC(=O)c2cccc(F)c2)cc1 (stereo not given),x,x,x,x,x,5.1*
O=C(O)CCC(=O)C(=O)O,x,x,x,-2,x,x
COc1ccccc1-c1nnc(SC2CCc3ccccc3NC2=O)s1 (stereo not given),-9,-11,111,14,1,6.3*
O=C(CSc1ncn[nH]1)NCCC(c1ccccc1)c1ccccc1,1,-6,124,10,3,9.8*
COC(=O)c1ccc2c(=O)n(CC3CCCO3)c(SCC(=O)Nc3ccccc3Cl)nc2c1 (stereo not given),57*,15,81,-3,-1,-3
COc1ccc(NC(=O)CN(c2ccccc2)S(=O)(=O)N(C)C)cc1OC,63*[fluorescence artefact?],57*,69,-8,2,0
O=C/C(=C\Nc1ccc(Cl)cn1)c1nc2cc(Cl)ccc2o1,88*[fluorescence artefact?],56*[fluorescence artefact?],40,6,6,-3
O=C(NCc1ccc2c(c1)OCO2)c1cc2ncc(Br)cn2n1,80*[fluorescence artefact?],78*[fluorescence artefact?],24,30,2,-1
Cc1ccc(C(N)=Nc2ccccc2)cc1,x,x,x,4,x,x
Cc1cc2ccccc2n1CCNC(=O)c1ccc(S(=O)(=O)N2CCOCC2)cc1,70*[fluorescence artefact?],31,98,7,-2,-4
O=C(OCn1nnc2ccccc2c1=O)c1cn(-c2ccccc2)nc1-c1cccnc1,68*,43,121,4,-9,0
CCOC(=O)C1=C(O)/C(=C\c2ccc(CNC(=O)C(=O)Nc3ccc(C)c(C)c3)o2)N=C1C,72*,55*,115,18,9,-1
CC(C)Cn1c(=O)c(C(=O)Nc2ccccc2S(N)(=O)=O)c(O)c2ccccc21,x,x,x,x,x,-2
CC(=O)NC(c1ccco1)c1ccc2cccnc2c1O (stereo not given),31,59*[fluorescence artefact?],72,5,-12,-8
Cc1nn(C)c(C(=O)N/N=C/c2ccc(Br)cc2)c1Cl,x,x,x,x,x,1
N#Cc1c(NC(=O)C(F)(F)F)sc2c3c(=O)c4ccccc4c(=O)c=3oc3ccccc3c12,x,x,x,3,x,x
O=C(CN1CCN(Cc2ccc(Cl)cc2)C1=O)NCCCN1CCOCC1,2,17,123,-11,8,1
N#Cc1ccsc1NC(=O)CN1CCCCCC1,x,x,x,x,x,0
CCN(CC)S(=O)(=O)c1cccc(-c2nnc(SCCCC(=O)c3ccc(F)cc3)o2)c1,1,27,578*[fluorescence artefact?],-5,13,-3
CO[C@@H]1/C=C\O[C@]2(C)Oc3c(C)c(O)c4c(O)c(cc(O)c4c3C2=O)NC(=O)C(C)=C/C=C\[C@H](C)[C@@H](O)[C@H](C)[C@H](O)[C@H](C)[C@H](OC(C)=O)[C@@H]1C,x,x,x,-1,x,x
Cc1ccccc1N1CN(Cc2ccco2)CNC1=S,x,x,x,x,x,-1
SMILES,ERa coact inh,ERb coact inh,ERa coact pot,Smad3 inh,MRP reversal,MRP-1 activ
CCc1ccc(-c2nc(C(N)=O)c3[nH]c(=O)n(-c4ccccc4OC)c3n2)cc1,20,12,300*[fluorescence artefact?],-9,-2,-6
Cc1cccc(N(C(=O)c2nsc(Cl)c2Cl)C(C(=O)NC2CCCC2)c2ccc(O)cc2)c1 (stereo not given),x,x,x,x,x,-4
O=C(Cc1ccccc1)NC(=S)Nc1ccc2oc(-c3ccccc3)nc2c1,x,x,x,x,x,-1
Cc1nc(Nc2nc(-c3ccccc3)cc(=O)[nH]2)nc2ccccc12,20,-2,239*,21,-17,x
O=C1O[C@@H]([C@H](O)[C@H](O)[C@H](O)CO)[C@@H](O)[C@@H]1O,x,x,x,6,x,x
CC1=NN(c2ccc(C)cc2C)C(=O)C1C(c1ccccc1O)C1C(=O)N(c2ccc(C)cc2C)N=C1C (stereo not given),x,x,x,x,x,5.6*
COC(=O)C1=C(C)Nc2sc(C(N)=O)c(N)c2C1c1ccncc1 (stereo not given),x,x,x,x,x,-1
Cc1ccc(NC(=O)c2ccc3c(c2)N(CC(=O)N2CCCCC2)C(=O)C(C)(C)O3)cc1,6,-7,89,-4,-24,-5
O=C(O)c1cccc(N=Nc2c(S(=O)(=O)O)ccc3c2C(=O)c2ccccc2C3=O)c1O,x,x,x,-6,x,x
Cn1cnnc1SCc1cccc(Br)c1,21,52*[fluorescence artefact?],89,-13,7,-1
O=C(/C=C/c1ccccc1)n1cnnc1SC/C=C/c1ccccc1,x,x,x,x,x,4.7*
c1ccc(CNc2nc3ccccc3n3cnnc23)nc1,-12,-10,114,10,6,0
CCOc1ccc(NC(=O)N2CCC(n3c(=O)[nH]c4ccccc43)CC2)cc1,-10,-4,122,-6,-16,5.6*
N#Cc1c(-c2cccs2)cc(C2CC2)nc1SCC(N)=O,x,x,x,x,x,-1
CCCCCOc1ccc(Br)cc1/C(C)=N/NC1=NCCN1,66*[fluorescence artefact?],18,21,1,1,-7
O=C(Nc1cccc(Cl)c1Cl)c1ccncc1,54*[fluorescence artefact?],-4,99,-1,13,-1
Cn1nc(-c2ccc(N3CCOCC3)c(NC(=O)COc3ccccc3)c2)c2ccccc2c1=O,2,0,133,13,23,x
Cc1ccc(NC(=O)c2ccc(OC(=O)c3ccco3)cc2)cc1,32,21,372*[fluorescence artefact?],-4,8,1
COc1ccc(C(=O)CSc2nc3ccc([N+](=O)[O-])cc3[nH]2)cc1,x,x,x,x,x,0
COC(=O)c1ccc(S(=O)(=O)N2C3CCC2CC(NC(=O)NC2CCCCC2)C3)cc1 (stereo not given),15,58*[fluorescence artefact?],83,-13,2,-2
CC(=O)/C(C#N)=C1\NC(=O)C(Cc2ccc(C)c(C)c2)S1 (stereo not given),14,-5,85,14,11,8.8*
COc1ccccc1N1CCN(C(=O)c2ccc([N+](=O)[O-])s2)CC1,x,x,x,x,x,-2
CC1(C)Cc2c(sc3c2c(=N)n(Cc2ccco2)c(=O)n3CC(=O)Nc2cccc(Cl)c2)CO1,19,8,129,0,4,1

# Screening results from PubChem BioAssay.
